Laboratory results as given in the supplement of paper PMC7801607.

Assays:
CHO = experiment: % viability of CHO cells (MTT); higher = less toxic; details: 48 h
Summary of the method: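 CHO cells were seeded at 10^6 cells/well in 200 µL and left overnight to attach. The medium was then replaced with fresh medium containing compound at 2 or 20 µM for 48 h. Survival was read colorimetrically with the tetrazolium (MTT) assay. Percent viability was expressed relative to untreated cells.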

HepG2-A16-CD81 = experiment: % inhibition of HepG2 viability (CellTiter-Glo); higher = more toxic; details: 5 µM
[1] = test system: Plasmodium falciparum NF54 stage IV/V gametocytes; experiment: % inhibition of gametocyte viability (PrestoBlue); higher = more inhibition; details: 48 h
Summary of the method: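 Stage IV/V NF54 gametocytes (2% gametocytaemia, 5% haematocrit, 100 µL/well) were exposed to compound at 1 or 5 µM. Incubation was 48 h at 37 °C, stationary and hypoxic, followed by 10 µL PrestoBlue for 2 h. Fluorescence at 612 nm was read on 70 µL of transferred supernatant. Percent inhibition of gametocyte viability was normalised to DMSO and kill controls from a single run.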

[2] = test system: Plasmodium falciparum NF54 asexual blood stage; experiment: % inhibition of asexual blood stage proliferation (pLDH); higher = more inhibition; details: 72 h
Summary of the method: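 Plasmodium falciparum NF54 ring-stage cultures (1% haematocrit, 2% parasitaemia) were exposed to compound at 2 or 20 µM in 96-well plates. Incubation was 72 h at 37 °C under 4% CO2, 3% O2 and 93% N2. Survival was read colorimetrically at 620 nm with the parasite lactate dehydrogenase assay. Percent inhibition of asexual proliferation was normalised to DMSO and kill controls, and the screen was run on two separate occasions.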

[3] = test system: Plasmodium falciparum NF54 stage IV/V gametocytes; experiment: % inhibition of gametocyte viability (ATP bioluminescence); higher = more inhibition; details: 24 h
Summary of the method: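 In 96-well plates, compound at 1 or 5 µM was added to 30,000 density-gradient-enriched stage IV/V NF54 gametocytes per well and incubated for 24 h at 37 °C. ATP readout used the Promega BacTiter Glo bioluminescence system. Percent inhibition of gametocyte viability comes from a single run, normalised to control wells.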

[4] = test system: Plasmodium falciparum NF54 stage IV/V gametocytes; experiment: % inhibition of gametocyte viability (luciferase reporter); higher = more inhibition; details: 48 h
Summary of the method: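 Percent inhibition came from luminescence and was normalised to controls in a single run. Gametocytes (stage IV/V, NF54-Pfs16-GFP-Luc line, 2% gametocytaemia, 2% haematocrit) were treated with compound at 1 or 5 µM and incubated for 48 h at 37 °C without agitation under hypoxia. Readings used 30 µL lysate with 30 µL Promega luciferin substrate on a GloMax-Multi+ reader, integrating for 10 s.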

[5] = test system: Plasmodium berghei ANKA liver stage in HepG2-A16-CD81; experiment: % inhibition of liver stage parasite viability (luciferase); higher = more inhibition; details: 5 µM; 48 h
Procedure: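 Single-concentration screen of the MMV Pandemic Response Box. P. falciparum NF54 asexual blood stages: pLDH assay, 72 h at 37 °C, 2 and 20 µM, n=2. Stage IV/V gametocytes (NF54): luciferase reporter (NF54-Pfs16-GFP-Luc, 48 h), ATP bioluminescence (24 h) and PrestoBlue (48 h) at 1 and 5 µM, n=1. P. berghei liver stage (luciferase in HepG2-A16-CD81, 48 h post infection) at 5 µM, n=4. All normalised to DMSO and kill controls as % inhibition.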
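Wherever % inhibition of HepG2 viability (CellTiter-Glo) is given: HepG2-A16-CD81 hepatoma cells plated as in the liver-stage assay but without sporozoites, with DMSO wells as negative and 25 µM puromycin as positive control.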

Structure (SMILES)	% viability of CHO cells (CHO; 2 µM) [%]	% viability of CHO cells (CHO; 20 µM) [%]	% inhibition of HepG2 viability (HepG2-A16-CD81) [%]	% inhibition of gametocyte viability ([1]; 1 µM) [%]	% inhibition of gametocyte viability ([1]; 5 µM) [%]	% inhibition of asexual blood stage proliferation ([2]; 2 µM) [%]	% inhibition of asexual blood stage proliferation ([2]; 20 µM) [%]	% inhibition of gametocyte viability ([3]; 1 µM) [%]	% inhibition of gametocyte viability ([3]; 5 µM) [%]	% inhibition of gametocyte viability ([4]; 1 µM) [%]	% inhibition of gametocyte viability ([4]; 5 µM) [%]	% inhibition of liver stage parasite viability [5] [%]
O=c1ccc2ncc(=O)n3c2n1CC3CN1CCC(NCc2cc3c(cn2)OCCC3)CC1 (stereo not drawn)	124	97.3	6.64	< 0	28.4	12.5	40.4	0.762	< 0	< 0	< 0	23.7
Cc1cc(CCOc2c(C)cc(-c3nnn(C)n3)cc2C)on1	100	105	-1.96	26.4	21.8	12.7	31	< 0	< 0	4.37	32.2	33.8
Nc1nc(NC2Cc3ccc(F)cc3C2)nc(N2CCCCC2)n1 (stereo not drawn)	96	79.3	2.58	28.3	55.5	26.7	91	5.3	< 0	< 0	7.28	23.6
CCC[C@@H]1C[C@@H](C(=O)N[C@@H]([C@H]2O[C@H](SC)[C@H](O)[C@@H](O)[C@H]2O)[C@H](C)Cl)N(C)C1	89.5	103	5.96	10.3	24.2	72.9	93.2	< 0	1.18	< 0	< 0	92.2
CCN(CC)CCn1c(=N)n(CC(O)COc2ccc(Cl)cc2Cl)c2ccccc21 (stereo not drawn)	98.9	0.284	2.98	< 0	< 0	95.4	101	82.2	90.7	< 0	91.6	42.1
COC(=O)Nc1nc2cc(S(=O)c3ccccc3)ccc2[nH]1 (stereo not drawn)	118	78	12.1	10.1	11.8	8.21	7.99	1.75	< 0	< 0	< 0	9.84
CC1(C)C[C@H]1C(=O)N/C(=C\CCCCSC[C@@H](N)C(=O)O)C(=O)O	229	49.5	-5.39	25.1	25.8	20.8	20.1	< 0	< 0	< 0	< 0	12.4
Fc1ccc2c(/C=C/c3nnn[nH]3)c[nH]c2c1	80.4	75	2	4.4	18.3	7.6	10.8	< 0	< 0	< 0	4.42	7.99
O=C(c1ccccc1)N1CCN(c2ccccc2NC(=O)C(Cl)(Cl)Cl)CC1	113	74.3	3.18	< 0	5.75	50.4	118	< 0	< 0	< 0	< 0	28.1
O=C1c2cccc3cccc(c23)C(=O)N1CC1CO1 (stereo not drawn)	107	108	-6.3	7.65	8.86	22	66.9	< 0	< 0	< 0	3.81	14.1
O=S(=O)(NCB(O)O)c1ccc(-c2nnn[nH]2)cc1C(F)(F)F	86.3	66.1	3.27	18	9.79	29.1	28.6	< 0	< 0	1.13	3.64	29.3
CC(C)=CCC/C(C)=C/CNCCNC1C2CC3CC(C2)CC1C3 (stereo not drawn)	93.3	65.4	17.1	51.3	89.7	11.7	93	78	90.8	< 0	42.1	21.8
C[C@@H](NC(=O)c1ccccc1-c1ccccc1)B(O)O	84	94	7.46	10.1	30.5	-8.74	-3.48	3.08	< 0	< 0	< 0	19.8
COc1ccc2sc3c(c2c1)NC(C)CNC3=O (stereo not drawn)	97.2	115	33.6	< 0	< 0	38.3	40.7	< 0	< 0	0.316	< 0	-51.9
O=C(c1cc(O)nc2ccccc12)N1CCN(c2ccccc2)CC1	95.9	52.7	-2.09	< 0	< 0	24.8	48.3	4.72	10.4	< 0	< 0	34.2
Nc1nnc(-c2ccc(Cl)cc2)s1	84.5	88.7	-0.915	5.08	< 0	13.1	23.9	< 0	< 0	< 0	< 0	26.2
O=C(Nc1ncc(Cc2cccc3ccccc23)s1)C1CCCCC1	83.3	53.3	7.25	16.9	< 0	22.6	42.9	< 0	< 0	< 0	0.604	-13.3
O=C(CC1Sc2ncnn2C1=O)Nc1ccc(Br)cc1 (stereo not drawn)	100	102	-3.25	20.1	9.94	24.1	42.2	8.79	43.5	< 0	1.92	20.8
C/C(=N\NC(=O)C1CC1c1ccccc1)c1ccc(NC(=O)c2ccco2)cc1 (stereo not drawn)	101	69.1	-5.96	< 0	14.5	18.8	38.7	3.34	< 0	< 0	< 0	13.7
CCn1cc(C(=O)O)c(=O)c2cc(F)c(N3CCNC(C)C3)c(F)c21 (stereo not drawn)	104	102	0.454	34.9	43.8	36.8	28.9	< 0	< 0	< 0	< 0	22.1

Structure (SMILES)	% viability of CHO cells (CHO; 2 µM) [%]	% viability of CHO cells (CHO; 20 µM) [%]	% inhibition of HepG2 viability (HepG2-A16-CD81) [%]	% inhibition of gametocyte viability ([1]; 1 µM) [%]	% inhibition of gametocyte viability ([1]; 5 µM) [%]	% inhibition of asexual blood stage proliferation ([2]; 2 µM) [%]	% inhibition of asexual blood stage proliferation ([2]; 20 µM) [%]	% inhibition of gametocyte viability ([3]; 1 µM) [%]	% inhibition of gametocyte viability ([3]; 5 µM) [%]	% inhibition of gametocyte viability ([4]; 1 µM) [%]	% inhibition of gametocyte viability ([4]; 5 µM) [%]	% inhibition of liver stage parasite viability [5] [%]
CCc1ccccc1OCCN1CCCCCC1	96.9	109	14	15.5	15.2	10.6	87.1	6.82	< 0	< 0	2.04	17.2
CC[C@@H]1C(=O)OC[C@@H]1Cc1cncn1C	111	110	-1.73	< 0	< 0	5.57	14.4	< 0	< 0	< 0	10.7	-7.29
Nc1nc(O)c2ncn(COC(CO)CO)c2n1	83.5	59.2	3.01	< 0	< 0	6.2	41.8	< 0	0.568	7.58	< 0	7.49
CC(N)C12CC3CC(CC(C3)C1)C2 (stereo not drawn)	115	102	-6.21	4.36	25	15.8	20.4	7.67	2.98	< 0	3.24	-6
Cn1c2ccccc2c(=O)c2c(O)cccc21	229	55	-9.48	26.6	21.6	20.3	11	6.28	< 0	7.24	< 0	29.3
O=C(O)/C=C/C=C/c1cccc(Oc2cc(Cl)cc(Cl)c2)c1	97.3	110	-6	< 0	< 0	30.7	41.4	3.95	2.02	9.35	0.936	28.9
CC(C)N(c1cc(-c2ccccc2)sc1C(=O)O)C(=O)[C@H]1CC[C@H](C)CC1	91.8	103	-2.07	18.3	14.3	28.8	44.9	4.36	< 0	4.34	< 0	20.5
COc1cc(Cc2cc(N)nc(N)n2)cc(OC)c1OC	107	103	4.91	< 0	< 0	43.4	50.8	< 0	< 0	< 0	< 0	81.6
CC(C)(C)NC(=O)N[C@H](C(=O)N1C[C@H]2[C@@H]([C@H]1C(=O)NC(CC1CCC1)C(=O)C(N)=O)C2(C)C)C(C)(C)C (stereo partly drawn)	108	50.4	9.51	4.37	8.14	36.6	73.7	< 0	< 0	< 0	< 0	-15.2
NC(=O)[C@@H]1CC[C@@H]2CN1C(=O)N2OS(=O)(=O)O	82.9	117	4.71	< 0	< 0	30.8	16.5	1.17	< 0	< 0	1.87	12.2
N[C@H]1CCC[C@H]1C(=O)O	109	145	-8.85	35.6	26.5	31.3	18.9	< 0	< 0	< 0	< 0	15.8
Nc1ccc(-c2nc3cc(C(F)(F)F)ccc3n2C23CC4CC(CC(C4)C2)C3)cc1	97.3	130	-7.13	22.2	19.2	10.3	67.9	< 0	< 0	< 0	< 0	20.5
Cc1oncc1C(=O)Nc1ccc(C(F)(F)F)cc1	113	96.1	-5.44	< 0	< 0	50.7	38	12	< 0	23.8	45.6	-59.9
NC1C2CC3CC(C2)CC1C3 (stereo not drawn)	78.9	70.3	-1.51	21.5	18.1	76.1	43.4	6.86	5.87	9.54	9.98	9.47
O=C(Nc1ccc(-c2ccccc2)cc1)C1=C(O)C(Cc2ccccc2)OC1=O (stereo not drawn)	93.6	90.4	13.1	< 0	13.8	39.5	101	< 0	< 0	< 0	< 0	44.3
CC(=O)Nc1cc(NS(=O)(=O)c2ccc(Cl)cc2)cc2c(Cl)n[nH]c12	108	81.2	2.74	21.4	50	20.6	75	6.24	3.03	< 0	< 0	11.8
COc1ccc(-n2cnc3cc(NCc4ccco4)ccc32)cc1	93.6	94.6	1.83	< 0	< 0	29.7	44.9	2.7	< 0	< 0	< 0	-16.1
Cc1onc(-c2ccccc2Cl)c1C(=O)N[C@@H]1C(=O)N2[C@@H]1SC(C)(C)[C@@H]2C(=O)O	126	143	-1.54	< 0	30.1	8.35	-0.0824	< 0	< 0	< 0	7.91	17.1
Oc1ccc2[nH]c(-c3ccccc3)nc2c1	107	93	12.1	10.1	13.2	29.1	62.2	< 0	< 0	< 0	< 0	-35.4
